Inconclusive results are not listed. Active and inactive are the calls of the source.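 Rule for the calls, unless noted: active = percent response above 42, roughly 3 SD of non-fluorescent test compounds; inactive = the rest.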

A short description of test [1]: yeast TOR pathway RPL19A-GFP modulators, primary screen, cell-based, S. cerevisiae, multiplex flow cytometry (AID 1862; in the data active = percent of DMSO control GFP below about 86%;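 note: lower values mimic rapamycin by blocking the RPL19A rise seen in DMSO cells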). The settings on record: S. cerevisiae RPL19A-GFP strain, flow cytometry fluorescence, 3 h; at 10 µM; stronger effect = lower value. For orientation: In flow cytometry, cells or beads pass a laser one at a time.
Test [2] is described as follows: modulators of MEP2-GFP levels in yeast, primary screen, S. cerevisiae, multiplex flow cytometry (AID 1867;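 active = GFP response, as percent of the DMSO control, above the screen-wide mean plus 3 SD, about 139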;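 note: median GFP channel fluorescence of barcode-gated MEP2-GFP cells measured by flow cytometry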). Particulars: S. cerevisiae MEP2-GFP strain, 3 h, at 10 µM, stronger effect = higher value, 100% means same as DMSO wells.
The nature of test [3]: modulators of CIT2-GFP expression in yeast, primary screen, S. cerevisiae, GFP fusion, multiplex flow cytometry (AID 1870;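 active = percent response above a set limit, the screen-wide mean plus 3 SD, cut at about 130% in these data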;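 note: barcoded CIT2-GFP strain pooled with four other GFP strains with rapamycin as positive control; median GFP fluorescence per well over plate mean of DMSO wells so 100% = DMSO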). The settings on record: 3 h, at 10 µM, stronger effect = higher value.
A short description of test [4]: modulators of LAP4-GFP expression in yeast, primary screen, S. cerevisiae, multiplex flow cytometry (AID 1873;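 active = GFP signal, as percent of the solvent control, above the screen mean plus 3 SD, about 149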). The settings on record: 3 h, at 10 µM, stronger effect = higher value.
The nature of test [5]: modulators of AGP1-GFP expression in yeast TOR pathway, primary screen, cell-based, multiplex flow cytometry, S. cerevisiae (AID 1887;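 active = GFP signal above the screen-wide mean plus 3 SD, that is over about 124.5% of the solvent control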;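 note: AGP1-GFP fusion strain of S. cerevisiae within a five-strain barcoded multiplex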). The settings on record: 3 h, at 10 µM, stronger effect = higher value.
Test [6] can be described thus: inhibitors of CD8+ T cell-vesicle binding, pilot screen, LFA-1/ICAM-1 modulator project, MLPCN validation set, flow cytometry (AID 2523;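 active = response below a set limit, under 55% cells CD8-positive and vesicle-bound, and CD8 cells' 90th-percentile brightness under 279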;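 for vesicle binding response: mean PE anti-B7-1 fluorescence of CD8+ cells relative to row control; 100% = QL9-loaded vesicles with DMSO vehicle in the same plate row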). The settings on record: 2C mouse CD8+ T cells, at 7 µM, stronger effect = lower value; double positive events: measured here: CD8+/vesicle+ event percentage.
Test [7] concerns the target Integrin beta-1 (Homo sapiens) + Integrin alpha-4 (Homo sapiens) (UniProt P13612+P05556). As to the kind of experiment: inhibition of HUTS-21 binding to VLA-4, pilot screen, VLA-4 allosteric modulator project, U937 cells, HUTS-21 mAb, flow cytometry, validation set (AID 2674;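 active = inhibition above 50%, about 3 SD of the validation set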;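 note: antibody binding induced by the VLA-4 ligand LDV present at three times its Kd; 0% = LDV ligand with antibody and no compound and 100% = antibody without LDV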). The settings on record: HUTS-21 LIBS mAb binding, at 6.7 µM, stronger effect = higher value, binding induced by LDV ligand.

The nature of test [8]: superoxide lowering in aged yeast cells, pilot screen, validation compound set (AID 2706;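 active = superoxide response below 65% of plate, a cut near 3 SD across the whole screen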;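 note: yeast exposed to compound for one week at 30 degrees C before staining; 100% = mean of all compound wells on the same plate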). The settings on record: S. cerevisiae aging, superoxide DHE fluorescence; at 10 µM; stronger effect = lower value.
The target in test [9] is Beta-adrenergic receptor kinase 1 (Homo sapiens) (UniProt P25098). As to the kind of experiment: GRK2 binders displacing RNA aptamer, biochemical, validation, human GRK2, bead flow cytometry (AID 488806;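 active = aptamer binding inhibition above 30%, about 3 SD of noise from non-fluorescent compounds; inactive = inhibition at or below 30%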). The settings on record: bead-bound GRK2, FAM-aptamer displacement, at 10 µM, stronger effect = higher value.
Beta-adrenergic receptor kinase 1 (Homo sapiens), sequence (P25098 whole entry, looked up): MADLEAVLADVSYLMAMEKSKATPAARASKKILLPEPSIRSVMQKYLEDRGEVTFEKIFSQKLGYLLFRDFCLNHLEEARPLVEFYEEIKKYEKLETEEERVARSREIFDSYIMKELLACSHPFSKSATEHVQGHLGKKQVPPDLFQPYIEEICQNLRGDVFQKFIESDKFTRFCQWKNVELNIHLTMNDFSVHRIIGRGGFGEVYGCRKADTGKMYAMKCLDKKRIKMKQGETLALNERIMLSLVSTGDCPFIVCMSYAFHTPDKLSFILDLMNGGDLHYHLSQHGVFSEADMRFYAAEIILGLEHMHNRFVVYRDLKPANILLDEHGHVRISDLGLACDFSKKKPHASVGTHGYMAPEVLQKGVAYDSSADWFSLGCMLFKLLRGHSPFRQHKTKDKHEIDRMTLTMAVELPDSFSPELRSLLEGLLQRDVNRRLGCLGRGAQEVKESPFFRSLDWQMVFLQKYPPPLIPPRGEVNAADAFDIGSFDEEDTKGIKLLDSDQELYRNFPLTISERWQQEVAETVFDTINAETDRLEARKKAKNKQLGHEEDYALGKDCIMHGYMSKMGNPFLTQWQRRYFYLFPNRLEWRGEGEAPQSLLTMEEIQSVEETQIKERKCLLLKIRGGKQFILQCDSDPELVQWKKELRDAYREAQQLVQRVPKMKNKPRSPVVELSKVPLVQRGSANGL
The target of test [10] is Beta-2 adrenergic receptor (Homo sapiens) (UniProt P07550). In words: beta2AR agonists driving receptor internalization, pilot screen, cell-based, FAP fluorogen, flow cytometry, validation set (AID 504459).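 Note: agonist-driven loss of surface beta2AR via internalization measured by FAP dye flow cytometry.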 The settings on record: Am2.2-beta2AR cells, FAP surface receptor flow cytometry; at 10 µM; stronger effect = higher value.
Beta-2 adrenergic receptor (Homo sapiens), sequence (P07550 whole entry, looked up): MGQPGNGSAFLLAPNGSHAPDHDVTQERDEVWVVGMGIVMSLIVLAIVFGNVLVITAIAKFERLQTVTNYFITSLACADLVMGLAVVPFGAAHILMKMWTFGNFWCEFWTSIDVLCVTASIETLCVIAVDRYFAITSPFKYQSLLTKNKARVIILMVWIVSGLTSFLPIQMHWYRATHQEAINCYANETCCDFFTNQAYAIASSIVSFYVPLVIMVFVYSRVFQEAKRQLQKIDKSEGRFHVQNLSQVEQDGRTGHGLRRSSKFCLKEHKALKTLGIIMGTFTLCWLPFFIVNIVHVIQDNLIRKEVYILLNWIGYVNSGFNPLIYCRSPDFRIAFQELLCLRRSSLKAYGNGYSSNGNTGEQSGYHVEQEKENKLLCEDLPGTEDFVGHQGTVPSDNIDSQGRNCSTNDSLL
The target in test [11] is AP-2 complex subunit beta (Homo sapiens) (UniProt P63010). As to the kind of experiment: inhibitors of arrestin peptide binding to AP2, pilot screen, biochemical, validation set, GST-AP2 beads, flow cytometry (AID 504541;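 active = inhibition above 54%, about 3 SD of non-fluorescent compounds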;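 note: AP2 carries R879A mutation and is captured from E. coli lysate; bead-bound FITC arrestin peptide fluorescence measuring arrestin peptide binding to AP2; 0% = DMSO wells and 100% = excess unlabeled arrestin peptide control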). Particulars: FITC arrestin peptide, at 10 µM, stronger effect = higher value, AP2 beta2 appendage fragment, R879A mutant.
AP-2 complex subunit beta (Homo sapiens), sequence (P63010 whole entry, looked up, the tested form may be a part, one chain of several): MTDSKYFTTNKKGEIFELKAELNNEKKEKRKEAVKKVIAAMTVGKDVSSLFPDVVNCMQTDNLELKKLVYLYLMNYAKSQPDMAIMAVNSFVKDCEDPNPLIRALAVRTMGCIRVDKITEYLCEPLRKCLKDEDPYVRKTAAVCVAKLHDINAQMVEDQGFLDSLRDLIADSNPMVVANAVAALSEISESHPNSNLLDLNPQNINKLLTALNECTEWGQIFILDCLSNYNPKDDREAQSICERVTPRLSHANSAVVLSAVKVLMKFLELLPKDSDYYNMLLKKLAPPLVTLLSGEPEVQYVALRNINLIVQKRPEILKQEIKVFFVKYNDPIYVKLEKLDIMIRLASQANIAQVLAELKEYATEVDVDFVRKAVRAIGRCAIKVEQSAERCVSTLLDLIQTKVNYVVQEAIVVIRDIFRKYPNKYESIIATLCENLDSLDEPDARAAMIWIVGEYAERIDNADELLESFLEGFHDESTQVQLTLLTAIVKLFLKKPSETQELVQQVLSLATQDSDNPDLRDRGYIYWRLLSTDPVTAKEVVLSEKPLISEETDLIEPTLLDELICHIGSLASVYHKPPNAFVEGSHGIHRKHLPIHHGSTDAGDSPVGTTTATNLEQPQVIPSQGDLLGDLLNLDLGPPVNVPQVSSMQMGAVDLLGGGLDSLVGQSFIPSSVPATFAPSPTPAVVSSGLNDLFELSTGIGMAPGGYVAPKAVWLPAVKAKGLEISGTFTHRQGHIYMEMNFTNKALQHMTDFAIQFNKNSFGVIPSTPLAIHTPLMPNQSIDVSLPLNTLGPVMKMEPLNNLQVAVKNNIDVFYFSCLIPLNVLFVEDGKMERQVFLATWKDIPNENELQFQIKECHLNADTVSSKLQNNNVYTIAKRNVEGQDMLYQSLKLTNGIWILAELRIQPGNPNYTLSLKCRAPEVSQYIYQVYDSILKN
A short description of test [12]: yeast V-ATPase proton transport modulators, S. cerevisiae, pHLuorin, HTS validation (AID 504600; in the data active = response above about 15%;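 note: plate controls were DMSO for no effect and reference compound for full effect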). The settings on record: S. cerevisiae pHLuorin cytosolic pH, at 10 µM, stronger effect = higher value.
The subject of test [13] is anti-desmoglein-3 scFv antibody binding to human DSG3. In words: inhibitors of anti-DSG3 scFv binding to DSG3, pilot screen, biochemical, validation compound set, bead-based, flow cytometry (AID 588368;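 active = binding below the plate cutoff, the plate median minus 3 SD, with a reading above zero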;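 note: signal is the median channel fluorescence of bead-bound GFP antibody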). Particulars: Protein G beads, DSG3-Fc, scFv-GFP binding, at 10 µM, stronger effect = lower value.
A short description of test [14]: inhibitors of fungal efflux pumps CDR1, CDR2, MDR1, pilot screen, validation compound set, multiplex, phenotypic (AID 588506;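 active = efflux inhibition above 0.42, the validation set average plus 4 SD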;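 note: Nile Red retained in cells so higher fluorescence means more efflux inhibition; 0 = negative control wells and 1 = enniatin B 25 µM full block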). Particulars: S. cerevisiae pump-expressing triplex, Nile Red efflux flow cytometry; at 10 µM; stronger effect = higher value; the pumps come from Candida albicans.
The target of test [15] is ATP-binding cassette sub-family B member 6 (Homo sapiens) (UniProt Q9NP58). As to the kind of experiment: ABCB6 transporter inhibitors, pilot screen, K562-ABCB6 cells, flow cytometry, validation set (AID 588550;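 active = inhibition above the screen-wide mean plus 3 SD, about 51%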;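 note: 0% = DMSO wells and 100% = benzethonium chloride 70 µM positive control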). The settings on record: K562-ABCB6 porphyrin accumulation, 1 h, at 10 µM, stronger effect = higher value.
ATP-binding cassette sub-family B member 6 (Homo sapiens), sequence (Q9NP58 whole entry, looked up): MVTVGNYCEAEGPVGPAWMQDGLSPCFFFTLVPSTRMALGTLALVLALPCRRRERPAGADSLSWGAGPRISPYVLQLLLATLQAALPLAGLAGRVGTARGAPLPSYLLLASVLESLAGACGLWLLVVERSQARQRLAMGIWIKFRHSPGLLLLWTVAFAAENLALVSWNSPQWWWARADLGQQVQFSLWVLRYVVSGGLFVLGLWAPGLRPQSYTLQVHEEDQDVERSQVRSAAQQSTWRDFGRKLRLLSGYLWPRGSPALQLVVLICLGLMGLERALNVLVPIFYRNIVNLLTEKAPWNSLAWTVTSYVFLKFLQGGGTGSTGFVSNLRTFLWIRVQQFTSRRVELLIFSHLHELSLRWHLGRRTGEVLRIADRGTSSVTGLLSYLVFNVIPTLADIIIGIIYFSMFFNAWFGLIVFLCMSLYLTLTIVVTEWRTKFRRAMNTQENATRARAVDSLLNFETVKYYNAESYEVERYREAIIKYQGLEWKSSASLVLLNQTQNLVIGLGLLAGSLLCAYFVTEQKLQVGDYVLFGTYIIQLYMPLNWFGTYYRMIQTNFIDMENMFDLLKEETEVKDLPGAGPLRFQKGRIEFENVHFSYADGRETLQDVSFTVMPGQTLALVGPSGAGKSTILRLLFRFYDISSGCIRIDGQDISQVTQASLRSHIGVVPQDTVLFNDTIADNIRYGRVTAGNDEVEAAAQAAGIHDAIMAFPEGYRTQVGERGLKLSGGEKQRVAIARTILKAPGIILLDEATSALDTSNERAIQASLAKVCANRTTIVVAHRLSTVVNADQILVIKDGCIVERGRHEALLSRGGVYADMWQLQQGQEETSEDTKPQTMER
Test [16] is described as follows: promoters of myeloid differentiation in arrested cells, primary screen, cell-based, GFP/MAC1 double positive, flow cytometry, validation set (AID 588685;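 active = differentiation response of at least 50%, scaled between solvent and reference control, from cells with both markers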;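 note: compound exposure lasts four days before antibody staining and flow analysis; 0% = DMSO wells and 100% = 5 µM fulvestrant positive control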). Particulars: ER-HoxA9 marrow cells, stronger effect = higher value, normalized: vehicle 0, fulvestrant 100.

Integrin beta-1 (Homo sapiens) + Integrin alpha-4 (Homo sapiens), sequence (P05556 whole entry, looked up): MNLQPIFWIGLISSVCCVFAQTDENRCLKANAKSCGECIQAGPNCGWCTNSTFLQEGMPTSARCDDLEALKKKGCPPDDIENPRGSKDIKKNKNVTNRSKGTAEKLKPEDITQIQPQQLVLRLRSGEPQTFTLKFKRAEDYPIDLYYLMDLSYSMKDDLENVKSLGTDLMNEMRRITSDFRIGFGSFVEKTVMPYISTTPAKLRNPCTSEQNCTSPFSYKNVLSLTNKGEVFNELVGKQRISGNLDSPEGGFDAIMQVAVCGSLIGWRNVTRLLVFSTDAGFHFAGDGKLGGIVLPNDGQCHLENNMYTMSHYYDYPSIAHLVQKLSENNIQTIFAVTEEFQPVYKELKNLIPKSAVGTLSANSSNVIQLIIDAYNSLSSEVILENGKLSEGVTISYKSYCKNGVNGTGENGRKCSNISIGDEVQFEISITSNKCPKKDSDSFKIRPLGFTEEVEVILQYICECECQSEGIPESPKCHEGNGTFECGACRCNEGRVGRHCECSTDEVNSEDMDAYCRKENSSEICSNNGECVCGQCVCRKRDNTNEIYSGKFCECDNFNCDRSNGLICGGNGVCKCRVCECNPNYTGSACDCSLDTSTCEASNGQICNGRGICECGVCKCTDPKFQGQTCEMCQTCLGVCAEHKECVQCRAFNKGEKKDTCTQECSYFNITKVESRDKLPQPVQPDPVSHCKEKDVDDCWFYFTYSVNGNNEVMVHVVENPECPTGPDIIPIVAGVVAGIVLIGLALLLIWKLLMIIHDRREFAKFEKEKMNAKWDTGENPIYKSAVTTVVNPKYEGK
Integrin beta-1 (Homo sapiens) + Integrin alpha-4 (Homo sapiens), sequence (P13612 whole entry, looked up): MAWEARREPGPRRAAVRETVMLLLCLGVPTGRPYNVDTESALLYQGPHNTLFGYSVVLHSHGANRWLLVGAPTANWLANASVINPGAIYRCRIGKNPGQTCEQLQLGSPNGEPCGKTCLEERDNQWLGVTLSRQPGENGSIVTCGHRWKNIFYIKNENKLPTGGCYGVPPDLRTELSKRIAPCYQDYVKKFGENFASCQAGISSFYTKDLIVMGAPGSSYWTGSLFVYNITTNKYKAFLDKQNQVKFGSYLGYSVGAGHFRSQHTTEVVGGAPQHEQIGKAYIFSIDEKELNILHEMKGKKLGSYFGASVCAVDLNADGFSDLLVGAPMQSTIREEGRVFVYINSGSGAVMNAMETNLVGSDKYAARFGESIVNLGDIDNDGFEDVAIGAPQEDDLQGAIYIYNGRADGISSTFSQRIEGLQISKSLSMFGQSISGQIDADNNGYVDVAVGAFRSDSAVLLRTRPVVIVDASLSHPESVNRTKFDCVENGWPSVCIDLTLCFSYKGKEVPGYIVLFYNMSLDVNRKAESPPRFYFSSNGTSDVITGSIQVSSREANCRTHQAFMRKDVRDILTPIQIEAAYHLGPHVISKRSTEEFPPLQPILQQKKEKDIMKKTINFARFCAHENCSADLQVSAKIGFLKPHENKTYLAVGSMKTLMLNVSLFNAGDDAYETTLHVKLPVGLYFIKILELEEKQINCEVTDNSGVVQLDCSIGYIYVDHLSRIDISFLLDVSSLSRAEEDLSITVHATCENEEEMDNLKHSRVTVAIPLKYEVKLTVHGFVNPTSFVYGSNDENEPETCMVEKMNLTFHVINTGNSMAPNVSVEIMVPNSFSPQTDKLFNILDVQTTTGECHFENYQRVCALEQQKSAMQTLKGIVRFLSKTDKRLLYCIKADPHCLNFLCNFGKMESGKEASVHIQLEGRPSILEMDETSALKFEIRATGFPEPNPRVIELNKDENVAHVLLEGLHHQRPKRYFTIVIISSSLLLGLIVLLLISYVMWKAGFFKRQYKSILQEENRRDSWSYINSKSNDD

As usually defined, the inhibition is the relative decrease from the control value, in per cent. With `NC(=O)c1ncn([C@@H]2O[C@H](CO)[C@@H](O)[C@H]2O)c1O`, in test [1], the percent of DMSO control GFP was 101% (inactive). The values for the GFP response vs DMSO in test [2] and in test [4] were 103% (inactive) and 108% (inactive), respectively. Further, the percent response of DMSO control in test [3] is 96.7% (inactive). In addition, the GFP response, % of DMSO in test [5] is 98% (inactive). The same compound came in with a double positive events in test [6] of 55.9%. The vesicle binding response in test [6] is 164% (inactive). In addition, the inhibition in test [7] is -16.8% (inactive); in test [11], -16.1% (inactive); in test [15], 3% (inactive). Moreover, the superoxide response (% of plate) in test [8] is 109% (inactive). For the same compound, the aptamer binding inhibition in [9] was 1% (inactive). In addition, the results for the response in test [10] and in [12] were 3.75% (inactive) and -4.18% (inactive), respectively. In addition, the binding (% of control) in test [13] is 98.7% (inactive). The efflux inhibition (fraction of control) in [14] is -0.21 (inactive). The differentiation response in test [16] was -15.2% (inactive).
`COc1ccc2[nH]cc(C3N4CC5(C)CN3CC(C)(C4)C5=O)c2c1` (stereo not given): the percent of DMSO control GFP in test [1] was 103% (inactive). Moreover, the GFP response vs DMSO in test [2] and in [4] was 103% (inactive) throughout. In [3], the percent response of DMSO control was 107% (inactive). Also, the GFP response, % of DMSO in [5] was 107% (inactive). In [6], this compound came in with a double positive events of 59.2%. The vesicle binding response in test [6] was 138% (inactive). Besides, the inhibition in test [7] is 9.63% (inactive); in test [11] it was 10.8% (inactive); in test [15] it was 2% (inactive). For the same compound, the superoxide response (% of plate) in test [8] is 105% (inactive). In addition, the aptamer binding inhibition in [9] was -2% (inactive). Besides, the response in [10] was -5.37% (inactive); in [12] it was 1.5% (inactive). The binding (% of control) in test [13] is 101% (inactive). Further, in test [14], the efflux inhibition (fraction of control) is -0.08 (inactive). Moreover, the differentiation response in [16] was -11.9% (inactive).
Regarding `COc1cc(C)nc(-n2nc(C)cc2OC)n1`, in test [1], the percent of DMSO control GFP is 101% (inactive). The GFP response vs DMSO is 103% (inactive) in test [2] and 92.7% (inactive) in test [4]. In addition, the percent response of DMSO control in test [3] is 96.6% (inactive). In addition, the GFP response, % of DMSO in test [5] is 102% (inactive). The compound also registered a double positive events in test [6] of 61.8%. For the same compound, the vesicle binding response in test [6] is 5320% (inactive). Besides, the inhibition was -12.9% (inactive) in test [7], 2.91% (inactive) in test [11] and 2% (inactive) in test [15]. For the same compound, the superoxide response (% of plate) in test [8] is 88.7% (inactive). Moreover, the aptamer binding inhibition in [9] is 1% (inactive). The response in test [10] was -8.04% (inactive); in [12], 48.8% (active). Besides, in test [13], the binding (% of control) is 95.9% (inactive). In addition, the efflux inhibition (fraction of control) in [14] was 0.02 (inactive). The differentiation response in test [16] was 8.06% (inactive).
On to `O=C(Nc1cccc(C(=O)O)c1)/C(=C\c1ccccc1)NC(=O)c1ccccc1`, for which the percent of DMSO control GFP in [1] was 105% (inactive). Moreover, the GFP response vs DMSO in [2] is 98.3% (inactive); in [4], 84.8% (inactive). In [3], the percent response of DMSO control was 106% (inactive). In test [5], the GFP response, % of DMSO is 100% (inactive). Moreover, the double positive events in test [6] turned out to be 58.1%. Further, the vesicle binding response in test [6] is 150% (inactive). The values for the inhibition in test [7], in [11] and in [15] were -1.49% (inactive), 0.49% (inactive) and 15% (inactive), respectively. In addition, in test [8], the superoxide response (% of plate) is 95.7% (inactive). Moreover, the aptamer binding inhibition in test [9] was 5% (inactive). The results for the response in test [10] and in test [12] were -3.48% (inactive) and 0.44% (inactive), respectively. For the same compound, in test [13], the binding (% of control) is 99% (inactive). For the same compound, the efflux inhibition (fraction of control) in test [14] is 0.14 (inactive). Further, in [16], the differentiation response was 11% (inactive).
Turning to `COc1cc2c(cc1NCc1ccc3c(c1)OCO3)oc1ccccc12`, the percent of DMSO control GFP in test [1] was 99.6% (inactive). Besides, the GFP response vs DMSO in [2] is 133% (inactive); in test [4], 88% (inactive). For the same compound, the percent response of DMSO control in test [3] was 112% (inactive). Besides, the GFP response, % of DMSO in test [5] is 89.4% (inactive). The same compound registered a double positive events in [6] of 64%. In test [6], the vesicle binding response is 167% (inactive). Moreover, the inhibition in test [7] is 1.61% (inactive); in test [11] it was 47.4% (inactive); in test [15], 0% (inactive). In addition, the superoxide response (% of plate) in test [8] was 99.1% (inactive). Further, the aptamer binding inhibition in test [9] was 0% (inactive). Also, the figures for the response in [10] and in test [12] were 4.3% (inactive) and 8.06% (inactive), respectively. Besides, the binding (% of control) in test [13] was 103% (inactive). Also, the efflux inhibition (fraction of control) in test [14] was 0.37 (inactive). Further, in [16], the differentiation response was 8.19% (inactive).
